Inconclusive results are not listed. The source made the active and inactive calls. Unless noted, calls follow the shape of the dose curve; as a rule, active = well fitted curve in the direction sought with a large enough effect in the repeat runs; inconclusive = weak or mixed curves; inactive = no such curve, though single readings can be large; an effect the other way counts as inactive or inconclusive.
How the values were obtained:
[1] = target: Thyrotropin receptor (Homo sapiens) (UniProt P16473); assay: qHTS assay to identify small molecule agonists of the thyroid stimulating hormone receptor (TSHR) signaling pathway (AID 1224843; calls by dose curve; also: nearly all actives have a fitted effect of over 45% in size)
Outline: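 Agonist-mode screen: TSHR HEK293 cells received test chemicals for half an hour at room temperature, then HTRF cAMP detection reagents for one hour prior to fluorescence measurement. Each chemical ran as a 15-concentration series, triplicated.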

[2] = qHTS assay to identify small molecule agonists of the hypoxia (HIF-1) signaling pathway - cell viability counter screen (AID 1224844; calls by dose curve; also: nearly all actives have a fitted effect of over 50% in size)
Outline: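 CellTiter-Glo luminescence read-out, 30 min RT, taken in the same wells as the beta-lactamase HRE reporter assay; HRE-bla ME-180 cells, 0.5% dialyzed FBS, 17 hr compound treatment at 37C, 5% CO2.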

[3] = qHTS assay to identify small molecule agonists of H2AX (AID 1224845; active = well fitted activation curve with a large enough effect in the signal ratio in the repeat runs, not every such curve was filed as active; the % refers to the signal ratio)
Outline: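 Wild-type CHO-K1 cells, plated overnight, exposed 3hr at 37C to 15 concentrations (0.76% DMSO final). Lysed, then HTRF anti-pH2AX (S139) cryptate and anti-H2AX-d2 antibodies, 24 hr room temperature; 665/620 nm emission read.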

[4] = qHTS assay to identify small molecule agonists of the hypoxia (HIF-1) signaling pathway (AID 1224846; active = well fitted activation curve with a large enough effect in the signal ratio in the repeat runs, not every such curve was filed as active; the % refers to the signal ratio)
Outline: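 Beta-lactamase FRET read-out (CCF4-AM substrate) from ME-180 cells carrying an HRE-driven bla reporter, after 17 hrs compound exposure at 37C/5% CO2. Cells were seeded at 2,000 per well in 0.5% dialyzed FBS medium and preincubated 5 hrs.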

[5] = qHTS assay to identify small molecule antagonists of the estrogen related receptor (ERR) signaling pathway from Tox21 library (AID 1224848); also: nearly all actives have a fitted effect of over 50% in size
Outline: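 Quantitative high-throughput format: ERR reporter cells (2,000/well) pre-incubated 6 h, treated 18 h at 37 C with compounds in DMSO alongside positive and negative controls, then read by ONE-Glo luminescence.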

[6] = qHTS assay to identify small molecule agonists of the estrogen related receptor (ERR) signaling pathway from Tox21 library (AID 1224849; calls by dose curve; also: nearly all actives have a fitted effect of over 15% in size); details: ERR reporter cell line, ONE-Glo luciferase, 18 h; at 92.4 µM (top of the series) unless noted
Outline: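 Luminescence readout (ONE-Glo, 30 min RT) after 18 h compound exposure at 37 C of NTP-supplied ERR reporter cells; cells were plated 6 h before compound addition by pin tool.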

[7] = qHTS RealTime-Glo MT Cell Viability Assay in HepG2 cells - 24 hour (AID 1224867); also: nearly all actives have a fitted effect of over 50% in size
Outline: (§1)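 Compound treatment began 5 h after plating HepG2 cells (600/well) with NanoLuc luciferase and prosubstrate. Plates stayed at 37 C for 40 h; luminescence was captured at six time points, 0 h through 40 h.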

[8] = qHTS RealTime-Glo MT Cell Viability Assay in HEK293 cells - 32 hour (AID 1224868); also: top concentration of the series differs between compounds; nearly all actives have a fitted effect of over 50% in size
Outline: (§2)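 Quantitative high-throughput screen of the Tox21 10K library in HEK293: cells and RealTime-Glo reagents plated together, compound added at 5 h, luminescence monitored through 40 h at 37 C.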

[9] = A CellTox Green Cytotoxicity Assay to monitor cytotoxicity in HEK293 cells - 0 hour (AID 1224869); also: nearly all actives have a fitted effect of over 50% in size
Outline: (§3)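 Read-out: fluorescence of a cell-impermeant cyanine dye staining DNA of dead cells, proportional to cytotoxicity. HEK293, 600 cells/well with reagent, compound (23 nL DMSO) added after 5 h; reads at 0, 8, 16, 24, 32, 40 h.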

[10] = A CellTox Green Cytotoxicity Assay to monitor cytotoxicity in HEK293 cells - 40 hour (AID 1224871); also: nearly all actives have a fitted effect of over 45% in size
Outline: as §3

[11] = qHTS RealTime-Glo MT Cell Viability Assay in HEK293 cells - 16 hour (AID 1224872)
Outline: as §2

[12] = qHTS RealTime-Glo MT Cell Viability Assay in HepG2 cells - 8 hour (AID 1224873); also: nearly all actives have a fitted effect of over 55% in size
Outline: (§4)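 HepG2 cells (600/well) mixed with RealTime-Glo MT reagent, settled 5 h at 37 C/5% CO2 before compound addition. Nonlytic NanoLuc luminescence from viable-cell prosubstrate reduction read repeatedly during 40 h treatment at 37 C.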

[13] = qHTS RealTime-Glo MT Cell Viability Assay in HEK293 cells - 40 hour (AID 1224874); details: RealTime-Glo luminescence; max response: stronger effect = lower value; also: nearly all actives have a fitted effect of over 50% in size
Outline: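 Luminescence readout at each listed time point; HEK293, 600 cells/well, RealTime-Glo MT reagent added with cells; compounds pinned (23 nL in DMSO) after 5 h at 37 C; continuous culture at 37 C.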

[14] = A CellTox Green Cytotoxicity Assay to monitor cytotoxicity in HEK293 cells - 24 hour (AID 1224875); also: nearly all actives have a fitted effect of over 45% in size
Outline: as §3

[15] = A CellTox Green Cytotoxicity Assay to monitor cytotoxicity in HepG2 cells - 16 hour (AID 1224876); also: nearly all actives have a fitted effect of over 45% in size
Outline: (§5)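 HepG2, 600 cells/well premixed w/ CellTox Green; 5 h settle, 37 C/5% CO2; pintool cpd add (DMSO); 37 C, 40 h; fluorescence read at 0, 8, 16, 24, 32, 40 h.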

[16] = qHTS RealTime-Glo MT Cell Viability Assay in HepG2 cells - 32 hour (AID 1224877); also: nearly all actives have a fitted effect of over 55% in size
Outline: as §1

[17] = A CellTox Green Cytotoxicity Assay to monitor cytotoxicity in HepG2 cells - 40 hour (AID 1224879); also: nearly all actives have a fitted effect of over 40% in size
Outline: as §5

[18] = qHTS RealTime-Glo MT Cell Viability Assay in HepG2 cells - 40 hour (AID 1224870); also: nearly all actives have a fitted effect of over 50% in size
Outline: as §4

[19] = A CellTox Green Cytotoxicity Assay to monitor cytotoxicity in HepG2 cells - 24 hour (AID 1224878); also: nearly all actives have a fitted effect of over 45% in size
Outline: as §5

[20] = qHTS assay to identify small molecule agonists of H2AX - cell viability counter screen (AID 1224847; calls by dose curve; also: top concentration of the series differs between compounds; nearly all actives have a fitted effect of over 30% in size)
Outline: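 For this counter screen, overnight-attached CHO-K1 cells received test compounds (15 concentrations, 0.76% DMSO final); 3 hr later at 37C, CellTiter-Glo reagent was added and luminescence recorded after 30 min at room temperature.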
% is scaled to controls: 0 for no effect and ±100 for the full control effect.

Sequence of Thyrotropin receptor (Homo sapiens) (P16473 whole entry, looked up): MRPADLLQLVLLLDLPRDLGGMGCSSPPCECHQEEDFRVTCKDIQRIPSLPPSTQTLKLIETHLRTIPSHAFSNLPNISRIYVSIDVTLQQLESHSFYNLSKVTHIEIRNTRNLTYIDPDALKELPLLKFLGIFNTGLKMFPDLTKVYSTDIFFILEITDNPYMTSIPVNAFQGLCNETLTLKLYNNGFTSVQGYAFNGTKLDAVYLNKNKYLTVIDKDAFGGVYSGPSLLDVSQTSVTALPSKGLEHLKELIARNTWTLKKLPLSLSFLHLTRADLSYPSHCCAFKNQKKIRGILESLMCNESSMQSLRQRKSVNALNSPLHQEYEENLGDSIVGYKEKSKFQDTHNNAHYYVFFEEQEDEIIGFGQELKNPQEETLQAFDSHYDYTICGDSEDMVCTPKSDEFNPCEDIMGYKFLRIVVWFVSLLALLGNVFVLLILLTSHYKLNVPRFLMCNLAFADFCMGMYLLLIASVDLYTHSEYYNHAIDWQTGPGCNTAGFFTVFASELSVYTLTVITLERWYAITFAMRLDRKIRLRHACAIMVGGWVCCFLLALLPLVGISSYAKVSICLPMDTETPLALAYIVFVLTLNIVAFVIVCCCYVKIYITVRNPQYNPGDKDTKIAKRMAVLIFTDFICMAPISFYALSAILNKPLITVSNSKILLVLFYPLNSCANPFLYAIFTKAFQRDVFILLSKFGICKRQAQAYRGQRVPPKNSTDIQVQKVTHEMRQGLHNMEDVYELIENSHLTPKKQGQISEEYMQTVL

COc1ccc(Br)c(C)c1
inactive: Potency [1] | outcome [2] | outcome [3] | outcome [4] | Potency [5] | activity change, positive = activation [6] -0.068% | outcome [7] | Potency [8] | outcome [9] | Potency [10] | Potency [11] | outcome [12] | max response [13] 4.1% | outcome [14] | outcome [15] | outcome [16] | Potency [17]

O=C1CCCC(=O)O1
inactive: Potency [1] | outcome [2] | outcome [3] | outcome [4] | Potency [8] | outcome [9] | outcome [18] | Potency [11] | outcome [12] | max response [13] 15.9% | outcome [14] | outcome [15] | outcome [19] | Potency [17]

CC(C)(C)OC(=O)c1ccc(O)cc1
inactive: Potency [1] | outcome [2] | outcome [4] | Potency [20] | Potency [5] | outcome [7] | Potency [8] | outcome [9] | outcome [18] | Potency [10] | Potency [11] | outcome [12] | max response [13] -26.7% | outcome [14] | outcome [15]

O=P(O)(O)OP(=O)(O)O
inactive: Potency [1] | outcome [2] | outcome [3] | Potency [20] | outcome [7] | Potency [8] | outcome [9] | outcome [18] | Potency [11] | outcome [12] | max response [13] 2.82% | outcome [14] | outcome [15] | outcome [19] | Potency [17]

CC1COc2ccccc2N1 (configuration not stated)
inactive: Potency [1] | outcome [2] | outcome [4] | Potency [20] | Potency [5] | activity change, positive = activation [6] 13.7% | outcome [9] | outcome [18] | Potency [10] | Potency [11] | outcome [12] | outcome [14] | outcome [15] | outcome [16] | outcome [19] | Potency [17]

CCNC(=O)C1CC(C)CCC1C(C)C (configuration not stated)
inactive: Potency [1] | outcome [2] | outcome [4] | Potency [20] | Potency [5] | activity change, positive = activation [6] -8.38% | outcome [7] | Potency [8] | outcome [9] | outcome [18] | Potency [10] | Potency [11] | outcome [12] | max response [13] 2.62% | outcome [14] | outcome [15] | outcome [16] | outcome [19] | Potency [17]

Nc1ncnc(Nc2ccccc2)n1
inactive: Potency [1] | outcome [2] | outcome [3] | outcome [4] | outcome [7] | Potency [8] | outcome [9] | Potency [10] | Potency [11] | outcome [12] | max response [13] 3.02% | outcome [14] | outcome [15] | outcome [19] | Potency [17]

CCCC/C=C\CCCCCCCCCC=O
inactive: Potency [1] | outcome [2] | outcome [3] | outcome [4] | Potency [5] | activity change, positive = activation [6] 2.29% | outcome [7] | Potency [8] | outcome [9] | outcome [18] | Potency [10] | Potency [11] | outcome [12] | max response [13] -10.9% | outcome [14] | outcome [15] | outcome [19] | Potency [17]

CC(=O)N[C@@H](CCC(=O)O)C(=O)O
inactive: Potency [1] | outcome [2] | outcome [4] | Potency [20] | Potency [5] | activity change, positive = activation [6] 5.46% [at 42.5 µM] | outcome [7] | Potency [8] | outcome [9] | outcome [18] | Potency [10] | Potency [11] | outcome [12] | max response [13] 1.63% | outcome [14] | outcome [15] | outcome [16] | Potency [17]

CCOC(=O)/C=C/c1ccccc1
inactive: Potency [1] | outcome [2] | outcome [3] | outcome [4] | outcome [7] | Potency [8] | outcome [9] | outcome [18] | Potency [11] | outcome [12] | max response [13] -4.48% | outcome [14] | outcome [15] | outcome [16] | outcome [19] | Potency [17]

COc1nccnc1NS(=O)(=O)c1ccc(N)cc1
inactive: Potency [1] | outcome [2] | outcome [4] | Potency [20] | Potency [5] | activity change, positive = activation [6] -1.96% [at 42.5 µM] | outcome [7] | Potency [8] | outcome [9] | outcome [18] | Potency [10] | Potency [11] | outcome [12] | max response [13] 2.98% | outcome [14] | outcome [15] | outcome [16] | outcome [19] | Potency [17]

COc1ccc2c(c1OC)C(=O)O[C@@H]2[C@H]1c2c(cc3c(c2OC)OCO3)CCN1C
inactive: Potency [1] | outcome [2] | outcome [3] | Potency [20] | Potency [5] | activity change, positive = activation [6] -16% [at 42.5 µM] | outcome [7] | outcome [9] | outcome [18] | Potency [10] | Potency [11] | outcome [12] | outcome [14] | outcome [15] | outcome [16] | outcome [19]

Cc1ccc(C=O)cc1C
inactive: Potency [1] | outcome [2] | outcome [3] | outcome [4] | outcome [7] | Potency [8] | outcome [9] | outcome [18] | Potency [10] | Potency [11] | outcome [12] | max response [13] 2.17% | outcome [14] | outcome [15] | outcome [16] | outcome [19] | Potency [17]

CCOC(=O)c1ncn2c1CN(C)C(=O)c1cc(F)ccc1-2
inactive: Potency [1] | outcome [2] | outcome [3] | Potency [20] | outcome [7] | Potency [8] | outcome [9] | outcome [18] | Potency [10] | Potency [11] | outcome [12] | max response [13] -10.6% | outcome [14] | outcome [15] | outcome [16] | outcome [19] | Potency [17]

COP(=O)(OC)OC(c1ccc(Cl)cc1)P(=O)(OC)OC (configuration not stated)
inactive: Potency [1] | outcome [2] | outcome [4] | Potency [20] | Potency [5] | activity change, positive = activation [6] 1.9% [at 42.5 µM] | outcome [7] | Potency [8] | outcome [9] | Potency [10] | Potency [11] | outcome [12] | max response [13] 4.98% | outcome [14] | outcome [15] | outcome [16] | outcome [19] | Potency [17]

CC/C=C\CC1=C(C)CCC1=O
inactive: Potency [1] | outcome [2] | outcome [3] | outcome [4] | Potency [5] | activity change, positive = activation [6] -10.1% | outcome [7] | Potency [8] | outcome [9] | Potency [10] | Potency [11] | outcome [12] | max response [13] 0.983% | outcome [14] | outcome [15] | outcome [19] | Potency [17]

Reference: PubChem BioAssay (Tox21)
